AID inhibitor: Primary qHTS assay for inhibitors of Activation Induced Cytidine Deaminase (AID): AID signal | Single-stranded DNA cytosine deaminase (Homo sapiens), Q9GZX7 | AID deamination FRET fluorescence, UDG-coupled, 4 h | Potency, µM (top dose mostly 115 µM), actives largely listed as inhibitors | hit rate 0.32% among 91,000; further: nearly all actives have a fitted effect of over 25% in size
Target sequence (Q9GZX7 whole entry, looked up): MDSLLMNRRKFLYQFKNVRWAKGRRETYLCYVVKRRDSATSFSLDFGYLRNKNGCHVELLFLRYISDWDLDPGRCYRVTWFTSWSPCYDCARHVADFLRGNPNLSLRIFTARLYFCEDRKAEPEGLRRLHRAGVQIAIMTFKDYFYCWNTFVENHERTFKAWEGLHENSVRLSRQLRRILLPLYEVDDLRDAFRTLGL
UDG counterscr: Primary qHTS assay for inhibitors of Activation Induced Cytidine Deaminase (AID): UDG Counterscreen signal | FRET deamination/UDG coupled assay, UDG read, 4 h | Potency, µM (highest dose often 115 µM), inactives show top-dose activity change, negative = inhibition, actives largely listed as inhibitors | hit rate 0.14% among 91,000 | AID 1347430, 2020; further: nearly all actives have a fitted effect of over 65% in size
* = called active by the depositor; i = inactive; ? = inconclusive; ! = not confirmed by another sample. This is a sample that favours compounds with a hit; in the whole collection about 0.47% have one here. The call rests on the fitted dose curve; in most records, active means well fitted curve in the direction sought with a large enough effect; inconclusive means small, poorly fitted or top-dose-only effect, or another doubt; inactive means no such curve, though single readings can be large; an effect the other way counts as inactive or inconclusive. On the % scale 0 is the no-effect control and ±100 the full control effect; potency means the concentration at half of the fitted maximal effect.

SMILES	AID inhibitor	UDG counterscr
CC(C)c1ccc(OCC(=O)Nc2cc(-c3nc4ncccc4o3)ccc2Cl)cc1	i	1%
CCOC(=O)c1ccc(NC(=O)CC2Nc3cccc4cccc(c34)NC2=O)cc1 (stereo unspecified)	?	-4%
CCCCCCCCc1ccc(-c2ccc(C(=O)O)cc2)cc1	89µM*!	-3%
Cc1cc(/C(=N\O)C(C)(C)NO)ccc1Cl	i	-6%
COc1ccc2c(c1)Cc1sc(NC(=O)c3ccc(Cl)cc3)nc1-2	32µM*	-12%
Cc1nc2nc(NC(=O)c3ccc(C(C)(C)C)cc3)[nH]n2c(=O)c1Cc1ccccc1	?	0%
O=C(c1ccc(-n2cnnn2)cc1)N(CCc1cccs1)Cc1cccs1	i	-1%
Cc1cc(C(=O)O)c(C)[nH]1	i	11%
CCCn1nc(C(=O)Nc2nc3ccc(OCC)cc3s2)c2ccccc2c1=O	i	4%
CC(=O)N1N=C(c2ccc(C)cc2)CC1c1cn(-c2ccccc2)nc1-c1cccs1 (stereo unspecified)	i	-6%
CCOC(=O)C1=C(CN2CCN(Cc3ccccc3)CC2)NC(=O)NC1c1ccccc1 (stereo unspecified)	i	?
Cc1c(Cc2ccccc2)c(=O)oc2c(C)c(OS(C)(=O)=O)ccc12	i	-2%
Cc1ccccc1-c1nc(CN2CCCC(C(=O)NCc3ccc(Cl)cc3)C2)c(C)o1 (stereo unspecified)	i	?
O=C(/C=C/c1ccc(Cl)cc1)c1ccc(N2CCOCC2)cc1	i	6%
CCc1ccccc1Nc1nn2c(=O)c3ccc(C(=O)NCc4cccs4)cc3nc2s1	32µM*	-19%
COc1ccccc1OCCSc1nc(-c2ccc(C(C)(C)C)cc2)nc2cc(=O)[nH]n12	79µM*	-27%
COc1ccc(-c2nc(C)c(CCNC(=O)c3cccs3)s2)cc1OC	i	-9%
CC(C)C(=O)Nc1ccc(Cl)cc1F	i	-2%
O=C(COC(=O)c1c2c(nc3ccccc13)CCCC2)c1ccc(Oc2ccc(Cl)cc2[N+](=O)[O-])cc1	i	-12%
CC1CCCCN1Cc1oc(CO)cc(=O)c1O (stereo unspecified)	i	1%
CC(=O)N1N=C(c2c(-c3ccccc3)c3cc(Cl)ccc3n(C)c2=O)CC1c1cccs1 (stereo unspecified)	45µM*	-18%
COc1cc(C2CC(=O)Nc3nc(N4CCCCC4)sc32)cc(OC)c1OC (stereo unspecified)	35µM*	-8%
Cc1ccc(CNC(=O)c2ccc(-c3nc(CS(=O)c4ccccc4)c(C)o3)cc2)cc1 (stereo unspecified)	i	-29%
Cc1ccc(C(=O)c2cn(Cc3ccccc3F)c3cc4c(cc3c2=O)OCO4)cc1	40µM*	-6%
COCCNC(=O)c1cc2c(Cl)nc3ccc(C)cc3c2s1	?	8%
SMILES	AID inhibitor	UDG counterscr
Cc1cccc(Cn2c(=O)n3nc(-c4ccccc4)nc3c3ccccc32)c1	79µM*	-20%
Cc1ccc(-c2csc(Nc3ccc(S(=O)(=O)Nc4nc(C)cc(C)n4)cc3)n2)cc1	i	?
COCCc1ccc(OS(=O)(=O)c2c(C)c(Cl)cc(C)c2Cl)cc1	i	0%
CCOCCCNC(=O)c1cc2c(-c3ccc(OC)c(OC)c3)nn(C)c2s1	i	0%
Clc1ccccc1-c1nnc(SCc2nc(-c3ccccc3)no2)n1-c1ccccc1	?	79µM*
CC(C)Oc1cccc(C2CC(=O)Nc3nc(N)sc32)c1 (stereo unspecified)	28µM*	-14%
O=C(CC1N=C2c3ccccc3N=C(SCc3ccccc3Cl)N2C1=O)NC1CCCCC1 (stereo unspecified)	i	89µM*
COc1cc(NC(=O)COCc2cc(-c3ccc4c(c3)OCO4)on2)cc(OC)c1	i	?
Cc1ccc(C)c(N2CCN(CCCNC(=O)c3cnn(-c4ccccc4)c3C3CCN(C(=O)OC(C)(C)C)CC3)CC2)c1	i	38%
CCc1ccc(NC(=O)c2sc3ncnc(N(C)C4CCCCC4)c3c2C)cc1	i	79µM*
CC(C)Oc1ccc(-c2nc(N3CCCCC3)c3ccccc3n2)cc1	i	-11%
COc1cccc(NC(=O)Cn2c(=O)oc3cc(S(=O)(=O)N4CCCCC4)ccc32)c1	i	89µM*
CS(=O)(=O)Cc1ccc(CNCc2cccc3ccccc23)cc1	i	0%
O/N=C/c1ccc(OC(F)F)cc1	i	1%
CCOc1ccc(-n2c(Cc3ccccc3)nnc2SCc2nc(-c3cccs3)no2)cc1	32µM*	?
C/C(=N/Nc1ccc(Cl)cc1)c1ccc(Br)s1	i	4%
Cc1nn(-c2ccccc2)c(OC(=O)C(C)C)c1Sc1ccc(Cl)cc1	?	-21%
COc1ccc2[nH]c(C)c(C(=O)CN3CCC(C)CC3)c2c1	i	0%
FC(F)(F)c1ccc2nnc(SCc3c(Cl)cccc3Cl)n2c1	i	-4%
COc1ccc(OC)c(-c2noc(CSc3nnc(-c4ccccc4)n3-c3ccccc3)n2)c1	i	5%
CC(=O)Oc1ccc2c(=O)c(-c3nc4ccccc4s3)c(C)oc2c1	i	-3%
CCC(=O)Nc1ccc2c3c(cccc13)CC2	i	3%
COc1ccc2c(c1)Cc1sc(NC(=O)c3cccc(Cl)c3)nc1-2	i	-10%
O=Cc1ccc(-c2ccc(I)cc2Cl)o1	i	-6%
Cc1ccc(Cl)cc1N1CCN(C(=O)Cn2cnc3nc4c(cc3c2=O)CCCC4)CC1	40µM*	?
SMILES	AID inhibitor	UDG counterscr
COc1ccc(S(=O)(=O)N(CC(=O)NC(C)c2ccccc2)c2ccc(C)cc2)cc1OC (stereo unspecified)	45µM*	?
CC(C)Oc1ccc(C(=O)NCCc2csc(-c3cccc(F)c3)n2)cc1	45µM*	0%
COc1ccc2[nH]c(C)c(C(=O)CN3CCC(Cc4ccccc4)CC3)c2c1	i	89µM*
COc1ccc2nc(Nc3nc(-c4ccccc4)cc(=O)[nH]3)nc(C)c2c1	i	0%
c1cc(-c2ccn[nH]2)ccn1	i	-4%
O=C(Nc1cc(Cl)ccc1F)c1cccc2ccccc12	i	-4%
Cc1c(-c2ccccc2)c(=O)oc2cc(OC(=O)c3ccco3)ccc12	i	-5%
CCn1c(SCC(=O)Nc2cccc(C(C)=O)c2)nnc1-c1cc2ccccc2o1	i	9%
O=C(Nc1cccc(C(=O)Nc2ccc(S(=O)(=O)O)c3cc(S(=O)(=O)O)cc(S(=O)(=O)O)c23)c1)Nc1cccc(C(=O)Nc2ccc(S(=O)(=O)O)c3cc(S(=O)(=O)O)cc(S(=O)(=O)O)c23)c1	50µM*	-8%
CCN1c2ccccc2-n2cccc2C12CCN(C(=O)Nc1ccccc1Br)CC2	i	-7%
COc1cc(C(=O)Nc2ccc(OCc3cc(=O)n4cccc(C)c4n3)cc2)cc(OC)c1OC	22µM*	-2%
CC(CNC(=O)c1sc2ncccc2c1-n1cccc1)c1ccccc1 (stereo unspecified)	79µM*	-17%
COc1cc(-c2noc(-c3ccc(C(C)(C)C)cc3)n2)cc(OC)c1OC	i	-10%
COc1ccc(-c2nn3c(=O)c(NC(=O)c4cccc(C)c4)cnc3o2)cc1	i	7%
Oc1ccc(NCc2ccc(OCc3ccccc3Cl)cc2)cc1	35µM*	79µM*
COCCCNCc1ccccc1C	i	-1%

Assay outcomes (PubChem BioAssay)
